This is an account of results in the supplement of paper PMC9262897, “Low-cost anti-mycobacterial drug discovery using engineered E. coli” (Nature Communications, 2022).

Structures can show the parent of a compound that is named as a salt. ± gives the standard deviation of the averaged measurements.

The first assay has as its system E. coli TESEC Mtb DapB. The experiment in a line: growth (OD600 after 10 h); higher = more growth (less inhibition). The following applies: arabinose induction (level): High; compound 0.1 mM; raw OD600 reference: median of DMSO wells […], cell-free background 0.041. On the procedure:
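TESEC E. coli strains in which the native enzyme is deleted and replaced by arabinose-inducible Mtb Asd, DapB, CysH or TrpD, each grown in its selective medium. Strains were screened against the Prestwick library at 0.1 mM and 1% DMSO in 384-well format at low and high arabinose induction. Growth is read as OD600 after 10 h in triplicate.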
Regarding `O=C(OCC(O)CO)c1ccccc1Nc1ccnc2cc(Cl)ccc12` (stereo not given) [Glafenine hydrochloride], the growth turned out to be 0.196 ± 0.0089.

As to `COC1=C(OC)C(=O)C(CCCCCCCCCCO)=C(C)C1=O` [Idebenone], the growth is 0.0884 ± 0.057.

As for `NS(=O)(=O)c1cc2c(cc1Cl)N=CNS2(=O)=O` [Chlorothiazide], the growth was found to be 0.193 ± 0.006.

In turn, `CN(C)CCN(Cc1ccccc1)c1ccccn1` [Tripelennamine hydrochloride] had a growth of 0.177 ± 0.0099.

On to `CC(=O)O[C@]1(C(C)=O)CC[C@H]2[C@@H]3C=C(C)C4=CC(=O)CC[C@@H]4[C@H]3CC[C@@]21C` [Nomegestrol acetate], for which the growth came out at 0.144 ± 0.014.

In turn, `Cc1ccc(-c2cc(C(F)(F)F)nn2-c2ccc(S(N)(=O)=O)cc2)cc1` [Celecoxib] came in with a growth of 0.0473 ± 0.00055.

Molecule `CO[C@H]1/C=C/O[C@@]2(C)Oc3c(C)c(O)c4c(O)c(c5c(nc6cc(C)ccn65)c4c3C2=O)NC(=O)/C(C)=C\C=C\[C@H](C)[C@H](O)[C@@H](C)[C@@H](O)[C@@H](C)[C@H](OC(C)=O)[C@@H]1C` [Rifaximin] gave a growth of 0.103 ± 0.089.

Consider `CN(C)CCc1c[nH]c2ccc(Cn3cncn3)cc12` [Rizatriptan benzoate], for which the growth is 0.193 ± 0.0065.

Consider `CN(CCOc1ccc(CC2SC(=O)NC2=O)cc1)c1ccccn1` (stereo not given) [Rosiglitazone Hydrochloride], for which the growth stood at 0.177 ± 0.015.

As to `COCC1=C(C(=O)OC(C)OC(=O)OC(C)C)N2C(=O)[C@@H](NC(=O)/C(=N\OC)c3csc(N)n3)[C@H]2SC1` (stereo not given in full) [Cefpodoxime proxetil], the growth came out at 0.202 ± 0.05.

For `CC1COc2c(N3CCN(C)CC3)c(F)cc3c(=O)c(C(=O)O)cn1c23` (stereo not given) [Ofloxacin], the growth is 0.0501 ± 0.0018.

As to `CC(C)(C)CC(C)(C)c1ccc(OCCOCC[N+](C)(C)Cc2ccccc2)cc1` [Benzethonium chloride], the growth is 0.0485 ± 0.0028.

For the molecule `Cc1nc(=O)c2cc(CN(C)c3ccc(C(=O)N[C@@H](CCC(=O)O)C(=O)O)s3)ccc2[nH]1` [Raltitrexed], the growth was 0.188 ± 0.015.

`Nc1ccc(S(=O)(=O)Nc2nccs2)cc1` [Sulfathiazole] gave a growth of 0.197 ± 0.012.

In turn, `Cc1onc(-c2ccccc2)c1-c1ccc(S(N)(=O)=O)cc1` [Valdecoxib] showed a growth of 0.178 ± 0.015.

The molecule `C[N+](C)(C)CCCCCC[N+](C)(C)C` [Hexamethonium dibromide dihydrate] gave a growth of 0.205 ± 0.014.

In turn, `Cc1c(O)c(=O)n(-c2ccccc2)n1C` [Antipyrine, 4-hydroxy] gave a growth of 0.184 ± 0.01.

In turn, `CCOC(=O)C(C)(C)Oc1ccc(Cl)cc1` [Clofibrate] had a growth of 0.19 ± 0.015.

`CCCSc1ccc2[nH]c(NC(=O)OC)nc2c1` [Albendazole]: the growth was determined as 0.205 ± 0.0098.

With `CCN(CC)CCOC(=O)C(Cc1cccc2ccccc12)CC1CCCO1` (stereo not given) [Nafronyl oxalate], the growth turned out to be 0.184 ± 0.019.

Still in this assay, the particulars now being: arabinose induction (level): Low; compound 0.1 mM; raw OD600 reference: median of DMSO wells 0.227, cell-free background 0.041.
`O=C(OCC(O)CO)c1ccccc1Nc1ccnc2cc(Cl)ccc12` (stereo not given) [Glafenine hydrochloride]: the growth was found to be 0.276 ± 0.059.

Turning to `COC1=C(OC)C(=O)C(CCCCCCCCCCO)=C(C)C1=O` [Idebenone], the growth worked out at 0.066 ± 0.0091.

Molecule `NS(=O)(=O)c1cc2c(cc1Cl)N=CNS2(=O)=O` [Chlorothiazide] returned a growth of 0.239 ± 0.024.

Turning to `CN(C)CCN(Cc1ccccc1)c1ccccn1` [Tripelennamine hydrochloride], the growth came to 0.209 ± 0.027.

In turn, `CC(=O)O[C@]1(C(C)=O)CC[C@H]2[C@@H]3C=C(C)C4=CC(=O)CC[C@@H]4[C@H]3CC[C@@]21C` [Nomegestrol acetate] showed a growth of 0.129 ± 0.0045.

Consider `Cc1ccc(-c2cc(C(F)(F)F)nn2-c2ccc(S(N)(=O)=O)cc2)cc1` [Celecoxib], for which the growth was 0.0486 ± 0.0019.

On to `CO[C@H]1/C=C/O[C@@]2(C)Oc3c(C)c(O)c4c(O)c(c5c(nc6cc(C)ccn65)c4c3C2=O)NC(=O)/C(C)=C\C=C\[C@H](C)[C@H](O)[C@@H](C)[C@@H](O)[C@@H](C)[C@H](OC(C)=O)[C@@H]1C` [Rifaximin], for which the growth came to 0.0515 ± 0.0028.

`CN(C)CCc1c[nH]c2ccc(Cn3cncn3)cc12` [Rizatriptan benzoate] showed a growth of 0.211 ± 0.015.

As for `CN(CCOc1ccc(CC2SC(=O)NC2=O)cc1)c1ccccn1` (stereo not given) [Rosiglitazone Hydrochloride], the growth is 0.215 ± 0.028.

On to `COCC1=C(C(=O)OC(C)OC(=O)OC(C)C)N2C(=O)[C@@H](NC(=O)/C(=N\OC)c3csc(N)n3)[C@H]2SC1` (stereo not given in full) [Cefpodoxime proxetil], for which the growth amounted to 0.285 ± 0.049.

As for `CC1COc2c(N3CCN(C)CC3)c(F)cc3c(=O)c(C(=O)O)cn1c23` (stereo not given) [Ofloxacin], the growth is 0.05347 ± 0.00015.

For the molecule `CC(C)(C)CC(C)(C)c1ccc(OCCOCC[N+](C)(C)Cc2ccccc2)cc1` [Benzethonium chloride], the growth was 0.0496 ± 0.0014.

Take `Cc1nc(=O)c2cc(CN(C)c3ccc(C(=O)N[C@@H](CCC(=O)O)C(=O)O)s3)ccc2[nH]1` [Raltitrexed]: the growth came out at 0.198 ± 0.029.

For the molecule `Nc1ccc(S(=O)(=O)Nc2nccs2)cc1` [Sulfathiazole], the growth was determined as 0.199 ± 0.025.

Molecule `Cc1onc(-c2ccccc2)c1-c1ccc(S(N)(=O)=O)cc1` [Valdecoxib] gave a growth of 0.229 ± 0.022.

Consider `C[N+](C)(C)CCCCCC[N+](C)(C)C` [Hexamethonium dibromide dihydrate], for which the growth is 0.233 ± 0.042.

In turn, `Cc1c(O)c(=O)n(-c2ccccc2)n1C` [Antipyrine, 4-hydroxy] yielded a growth of 0.206 ± 0.032.

In turn, `CCOC(=O)C(C)(C)Oc1ccc(Cl)cc1` [Clofibrate] gave a growth of 0.236 ± 0.041.

`CCCSc1ccc2[nH]c(NC(=O)OC)nc2c1` [Albendazole] showed a growth of 0.25 ± 0.025.

The molecule `CCN(CC)CCOC(=O)C(Cc1cccc2ccccc12)CC1CCCO1` (stereo not given) [Nafronyl oxalate] displayed a growth of 0.174 ± 0.008.
